# Laboratory results from the supplement of paper PMC9794691.
# Key:
# H1975 [1] = assay: area under confluence curve of compound monotherapy; compare to DMSO control AUC of the same experiment (AUC (confluence x time, arbitrary))
# Outline: (§1)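 Test compound alone was added at one dose (1 uM, or the highest with <50% parental inhibition) to adenocarcinoma lines seeded the previous day at 20,000–30,000 cells/well in 48-well plates with RPMI 1640 and 10% FBS at 37 °C and 5% CO2. The drug was refreshed with PBS washes every 3–4 days, and cultures were left drug-free from the DTP stage (10–21 days) while IncuCyte tracked confluence until wells given only an EGFR inhibitor regrew. Area under the confluence curve was obtained in Prism, as a median of triplicates where run, and compared against vehicle from the same experiment.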
# HCC2279 [2] = assay: as above
# Outline: as §1
# HCC2935 [3] = assay: as above
# Outline: as §1
# HCC4006 [4] = assay: as above
# Outline: as §1
# HCC827 [5] = assay: as above
# Outline: as §1
# II-18 [6] = assay: as above
# Outline: as §1
# H1975 [7] = assay: area under confluence curve of osimertinib + compound combination regimen (DTP regrowth); compare to osimertinib-only DTP control AUC of the same experiment (AUC (confluence x time, arbitrary))
# Outline: (§2)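 The area under the IncuCyte confluence–time curve, calculated in Prism and taken as the median of triplicates where available, is the value reported. It was measured in EGFR-mutant NSCLC lines that received the EGFR inhibitor either alone, followed by a test compound, or together with a fixed-dose test compound until the persister stage (10–21 days) and then drug-free medium. Medium was refreshed every 3–4 days until the inhibitor-only wells were confluent again.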
# HCC2279 [8] = assay: as above
# Outline: as §2
# HCC2935 [9] = assay: as above
# Outline: as §2
# HCC4006 [10] = assay: as above
# Outline: as §2
# HCC827 [11] = assay: as above
# Outline: as §2
# II-18 [12] = assay: as above
# Outline: as §2
smiles,measurement,setting,value
COc1nn(C)cc1Nc1nccc(-c2c[nH]c3c(NC(=O)[C@@H](C)N4CCN(C)CC4)cccc23)n1,area under confluence curve,"H1975 [1]; 1000 nM, DMSO control AUC in same experiment: 15857",17600
same,area under confluence curve,"HCC2279 [2]; 1000 nM, DMSO control AUC in same experiment: 14404",15500
same,area under confluence curve,"HCC2935 [3]; 1000 nM, DMSO control AUC in same experiment: 19215",20800
same,area under confluence curve,"HCC4006 [4]; 1000 nM, DMSO control AUC in same experiment: 18415",18600
same,area under confluence curve,"HCC827 [5]; 1000 nM, DMSO control AUC in same experiment: 21320",19500
same,area under confluence curve,"II-18 [6]; 1000 nM, DMSO control AUC in same experiment: 11834",5850
Cc1nc(N2CCC3(CC2)CO[C@@H](C)[C@H]3N)c(CO)nc1-c1cccc(Cl)c1Cl + C=CC(=O)Nc1cc(Nc2nccc(-c3cn(C)c4ccccc34)n2)c(OC)cc1N(C)CCN(C)C [osimertinib],area under confluence curve,"H1975 [7]; test compound dose 1000 nM, dosing schedule: sequential, osimertinib-only DTP control AUC in same experiment: 22968, DMSO control AUC in same experiment: 15857",15500
same,area under confluence curve,"H1975 [7]; test compound dose 1000 nM, dosing schedule: upfront, osimertinib-only DTP control AUC in same experiment: 27164, DMSO control AUC in same experiment: 15857",17800
same,area under confluence curve,"HCC2279 [8]; test compound dose 1000 nM, dosing schedule: sequential, osimertinib-only DTP control AUC in same experiment: 26096, DMSO control AUC in same experiment: 14404",16900
same,area under confluence curve,"HCC2279 [8]; test compound dose 1000 nM, dosing schedule: upfront, osimertinib-only DTP control AUC in same experiment: 33120, DMSO control AUC in same experiment: 14404",21000
same,area under confluence curve,"HCC2935 [9]; test compound dose 1000 nM, dosing schedule: sequential, osimertinib-only DTP control AUC in same experiment: 22314, DMSO control AUC in same experiment: 19215",19500
same,area under confluence curve,"HCC2935 [9]; test compound dose 1000 nM, dosing schedule: upfront, osimertinib-only DTP control AUC in same experiment: 29846, DMSO control AUC in same experiment: 19215",27200
same,area under confluence curve,"HCC4006 [10]; test compound dose 1000 nM, dosing schedule: sequential, osimertinib-only DTP control AUC in same experiment: 12791, DMSO control AUC in same experiment: 18415",9900
same,area under confluence curve,"HCC4006 [10]; test compound dose 1000 nM, dosing schedule: upfront, osimertinib-only DTP control AUC in same experiment: 17269, DMSO control AUC in same experiment: 18415",14300
same,area under confluence curve,"HCC827 [11]; test compound dose 1000 nM, dosing schedule: sequential, osimertinib-only DTP control AUC in same experiment: 15330, DMSO control AUC in same experiment: 21320",6150
same,area under confluence curve,"HCC827 [11]; test compound dose 1000 nM, dosing schedule: upfront, osimertinib-only DTP control AUC in same experiment: 20798, DMSO control AUC in same experiment: 21320",13400
same,area under confluence curve,"II-18 [12]; test compound dose 1000 nM, dosing schedule: sequential, osimertinib-only DTP control AUC in same experiment: 8624, DMSO control AUC in same experiment: 11834",2640
same,area under confluence curve,"II-18 [12]; test compound dose 1000 nM, dosing schedule: upfront, osimertinib-only DTP control AUC in same experiment: 10856, DMSO control AUC in same experiment: 11834",3200
CCn1nc(C2CCN(C(=O)CCO)CC2)nc1-c1cnc(N)c(-c2nnc(C(C)(C)C)o2)n1 + C=CC(=O)Nc1cc(Nc2nccc(-c3cn(C)c4ccccc34)n2)c(OC)cc1N(C)CCN(C)C [osimertinib],area under confluence curve,"H1975 [7]; test compound dose 1000 nM, dosing schedule: sequential, osimertinib-only DTP control AUC in same experiment: 15943, DMSO control AUC in same experiment: 20657",6780
same,area under confluence curve,"H1975 [7]; test compound dose 1000 nM, dosing schedule: upfront, osimertinib-only DTP control AUC in same experiment: 27804, DMSO control AUC in same experiment: 20657",13600
same,area under confluence curve,"HCC2279 [8]; test compound dose 1000 nM, dosing schedule: sequential, osimertinib-only DTP control AUC in same experiment: 11520, DMSO control AUC in same experiment: 9426",11600
same,area under confluence curve,"HCC2279 [8]; test compound dose 1000 nM, dosing schedule: upfront, osimertinib-only DTP control AUC in same experiment: 21942, DMSO control AUC in same experiment: 9426",16800
same,area under confluence curve,"HCC2935 [9]; test compound dose 1000 nM, dosing schedule: sequential, osimertinib-only DTP control AUC in same experiment: 6271, DMSO control AUC in same experiment: 13875",6130
same,area under confluence curve,"HCC2935 [9]; test compound dose 1000 nM, dosing schedule: upfront, osimertinib-only DTP control AUC in same experiment: 10360, DMSO control AUC in same experiment: 13875",4470
same,area under confluence curve,"HCC4006 [10]; test compound dose 1000 nM, dosing schedule: sequential, osimertinib-only DTP control AUC in same experiment: 19238, DMSO control AUC in same experiment: 16638",16700
same,area under confluence curve,"HCC4006 [10]; test compound dose 1000 nM, dosing schedule: upfront, osimertinib-only DTP control AUC in same experiment: 21234, DMSO control AUC in same experiment: 16638",5320
same,area under confluence curve,"HCC827 [11]; test compound dose 1000 nM, dosing schedule: sequential, osimertinib-only DTP control AUC in same experiment: 8266, DMSO control AUC in same experiment: 27404",7050
same,area under confluence curve,"HCC827 [11]; test compound dose 1000 nM, dosing schedule: upfront, osimertinib-only DTP control AUC in same experiment: 13929, DMSO control AUC in same experiment: 27404",11000
same,area under confluence curve,"II-18 [12]; test compound dose 1000 nM, dosing schedule: sequential, osimertinib-only DTP control AUC in same experiment: 21014, DMSO control AUC in same experiment: 18482",11100
same,area under confluence curve,"II-18 [12]; test compound dose 1000 nM, dosing schedule: upfront, osimertinib-only DTP control AUC in same experiment: 27084, DMSO control AUC in same experiment: 18482",4500
Cn1cnc2c(F)c(Nc3ccc(Br)cc3Cl)c(C(=O)NOCCO)cc21 [Selumetinib],area under confluence curve,"H1975 [1]; 300 nM, DMSO control AUC in same experiment: 14522",17100
same,area under confluence curve,"HCC2279 [2]; 300 nM, DMSO control AUC in same experiment: 40085",37400
same,area under confluence curve,"HCC2935 [3]; 300 nM, DMSO control AUC in same experiment: 15413",17800
same,area under confluence curve,"HCC4006 [4]; 300 nM, DMSO control AUC in same experiment: 10921",11800
same,area under confluence curve,"HCC827 [5]; 300 nM, DMSO control AUC in same experiment: 48895",45800
same,area under confluence curve,"II-18 [6]; 300 nM, DMSO control AUC in same experiment: 18482",15300
COC(=O)c1ccc([C@H]2c3[nH]c4ccccc4c3C[C@H](C(=O)OC)N2C(=O)CCl)cc1 + C=CC(=O)Nc1cc(Nc2nccc(-c3cn(C)c4ccccc34)n2)c(OC)cc1N(C)CCN(C)C [osimertinib],area under confluence curve,"H1975 [7]; test compound dose 100 nM, dosing schedule: sequential, osimertinib-only DTP control AUC in same experiment: 9919, DMSO control AUC in same experiment: 26010",7660
same,area under confluence curve,"H1975 [7]; test compound dose 100 nM, dosing schedule: upfront, osimertinib-only DTP control AUC in same experiment: 15327, DMSO control AUC in same experiment: 26010",13400
same,area under confluence curve,"HCC2279 [8]; test compound dose 100 nM, dosing schedule: sequential, osimertinib-only DTP control AUC in same experiment: 11520, DMSO control AUC in same experiment: 9426",13900
same,area under confluence curve,"HCC2279 [8]; test compound dose 100 nM, dosing schedule: upfront, osimertinib-only DTP control AUC in same experiment: 21942, DMSO control AUC in same experiment: 9426",20100
same,area under confluence curve,"HCC2935 [9]; test compound dose 100 nM, dosing schedule: sequential, osimertinib-only DTP control AUC in same experiment: 9121, DMSO control AUC in same experiment: 11459",5900
same,area under confluence curve,"HCC2935 [9]; test compound dose 100 nM, dosing schedule: upfront, osimertinib-only DTP control AUC in same experiment: 12748, DMSO control AUC in same experiment: 11459",6780
same,area under confluence curve,"HCC4006 [10]; test compound dose 100 nM, dosing schedule: sequential, osimertinib-only DTP control AUC in same experiment: 19238, DMSO control AUC in same experiment: 16638",19000
same,area under confluence curve,"HCC4006 [10]; test compound dose 100 nM, dosing schedule: upfront, osimertinib-only DTP control AUC in same experiment: 21234, DMSO control AUC in same experiment: 16638",21000
same,area under confluence curve,"HCC827 [11]; test compound dose 100 nM, dosing schedule: sequential, osimertinib-only DTP control AUC in same experiment: 25096, DMSO control AUC in same experiment: 35394",6740
same,area under confluence curve,"HCC827 [11]; test compound dose 100 nM, dosing schedule: upfront, osimertinib-only DTP control AUC in same experiment: 27382, DMSO control AUC in same experiment: 35394",27100
same,area under confluence curve,"II-18 [12]; test compound dose 100 nM, dosing schedule: sequential, osimertinib-only DTP control AUC in same experiment: 3520, DMSO control AUC in same experiment: 13556",183
same,area under confluence curve,"II-18 [12]; test compound dose 100 nM, dosing schedule: upfront, osimertinib-only DTP control AUC in same experiment: 6532, DMSO control AUC in same experiment: 13556",1800
